The values below come from PubChem BioAssay (NCI).

About 83,000 compounds went through this panel and 20% of them were active in at least one assay; those are over-represented in the sample as a whole.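 Assay: single dose, 48 h. Readout: percent growth (0 = no net growth; negative = cell death). Active: <10.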 Values without a mark were called inactive. Calls of active or inactive are those of the source.

What all share (experiment): NCI-60 one-dose screen, 48 h (100 = growth as untreated, 0 = no growth, -100 = all killed)
In assay [1] the test system is HT29 colon. The note with it: 10 µM unless noted.
Assay [2] has as its system SNB-75 CNS. The note with it: 10 µM unless noted.
Assay [3] relates to SNB-19 CNS. To be noted: 10 µM unless noted.
Assay [4] relates to U251 CNS. To be noted: 10 µM unless noted.
Assay [5] relates to PC-3 prostate. To be noted: 10 µM unless noted.
The subject of assay [6] is UACC-62 melanoma. To be noted: 10 µM unless noted.
Assay [7] has as its system LOX IMVI melanoma. To be noted: 10 µM unless noted.
Assay [8] has as its system SK-MEL-28 melanoma. To be noted: 10 µM.
Assay [9] has as its system SK-MEL-2 melanoma. To be noted: 10 µM unless noted.
Assay [10] deals with EKVX NSCLC. The note with it: 10 µM unless noted.
The test system of assay [11] is SN12C renal. The note with it: 10 µM unless noted.
The test system of assay [12] is UO-31 renal. To be noted: 10 µM unless noted.
The subject of assay [13] is TK-10 renal. The note with it: 10 µM unless noted.
Assay [14] relates to ACHN renal. The note with it: 10 µM unless noted.
The test system of assay [15] is CAKI-1 renal. The note with it: 10 µM unless noted.
In assay [16] the test system is A498 renal. To be noted: 10 µM unless noted.
Assay [17] deals with CCRF-CEM leukemia. To be noted: 10 µM unless noted.
Assay [18] relates to MOLT-4 leukemia. To be noted: 10 µM unless noted.
Assay [19] concerns SK-MEL-5 melanoma. To be noted: 10 µM unless noted.
Assay [20] relates to SR leukemia. The note with it: 10 µM unless noted.

As for `O=C(Nc1ccc(F)cc1F)c1cc(Br)ccc1O`, the growth in assay [1] was 27.8%; in assay [2] it was -17.9% (active); in assay [3], 12.1%; in assay [4], 3.39% (active); in [5], -8.08% (active); in assay [6] it was -19.7% (active). In addition, the growth in assay [7] was 17%; in assay [8], 16.5%; in assay [9] it was -27.5% (active); in [10], 8.29% (active); in assay [11], -7.89% (active); in [12], 1.12% (active). The growth is 2.49% (active) in assay [13]; 1.37% (active) in assay [14]; -26.3% (active) in [15]; -49.5% (active) in assay [16]; 10.6% in assay [17]; 0.366% (active) in [18].

As for `O=C(NC(=S)Nc1cccc(NC(=S)NC(=O)c2ccccc2)c1)c1ccccc1`, the growth is 74.1% in assay [1]; -2.29% (active) in [2]; 50.9% in [3]; 60.1% in [4]; 61.3% in assay [5]; 80% in [19]. The growth in [6] was 67%; in [8] it was 55.3%; in assay [9], 66.1%; in [11], 61.9%; in [12], 84.6%; in assay [13], 75.8%. In addition, the growth in assay [14] is 60.6%; in assay [16] it was 104%; in assay [18], 103%; in [20], 79.8%.

In the case of `O=C(CCc1nnc2sc(-c3ccc(Cl)cc3Cl)nn12)c1nc2ncccc2[nH]1`, the growth in assay [1] was -13% (active); in assay [2], 35.3%; in assay [3], 26.9%; in assay [4], -74.2% (active); in assay [5], -38.6% (active); in [6], -36.6% (active). Besides, the growth was -88.3% (active) in [7]; -9.94% (active) in [8]; -11.5% (active) in assay [9]; -26.2% (active) in assay [10]; -7.29% (active) in assay [11]; -82% (active) in assay [12]. For the same compound, the growth is -31.6% (active) in assay [13]; -48% (active) in assay [14]; -15.7% (active) in [15]; -68.6% (active) in assay [16]; 6.98% (active) in [17]; 5.44% (active) in assay [18].

In the case of `COC(=O)/C(CCC=C(C)C)=C1\[C@@H](OC(C)=O)C[C@@]2(C)[C@H]1C[C@@H](O)[C@H]1[C@@]3(C)CC[C@H](NC(=O)c4cnccn4)[C@@H](C)[C@@H]3CC[C@@]12C`, the growth in assay [1] is 99%; in assay [2] it was 86.3%; in [3] it was 96.5%; in assay [4], 98.3%; in assay [5] it was 86.2%; in [19], 96.5%. Further, the growth in [6] was 86.6%; in assay [8], 111%; in assay [9], 118%; in [11], 95.7%; in assay [12] it was 85.6%; in assay [13], 117%. Further, the growth was 101% in assay [14]; 92% in [15]; 108% in [16]; 103% in assay [17]; 83.9% in [18]; 93.5% in assay [20].

Turning to `O=C(Nc1ccccc1O)c1ccc(-c2ccc(Cl)cc2Cl)o1`, the growth is 53.9% in assay [1]; 78.1% in assay [2]; 89.2% in [3]; 81.1% in assay [4]; 71.7% in assay [5]; 85.9% in [19]. Further, the growth in [6] is 105%; in assay [8], 98.6%; in [9], 96.3%; in assay [11] it was 89.8%; in assay [12] it was 74%; in assay [13] it was 102%. Also, the growth is 102% in [14]; 78.7% in [15]; 75.1% in [17]; 65.6% in assay [18]; 48.7% in assay [20].

As for `O=c1oc2ccc(I)cc2c(=O)n1-c1ccc(F)cc1F`, the growth is 107% in assay [1]; -13.4% (active) in assay [2]; 14.7% in assay [3]; 8.66% (active) in assay [4]; 3.58% (active) in assay [5]; 0.781% (active) in assay [6]. Also, the growth in assay [7] was 11.4%; in assay [8], 18.9%; in assay [9], -17.3% (active); in assay [10], 59.2%; in [11] it was 10.9%; in assay [12] it was 7.61% (active). Also, the growth in assay [13] was 11.6%; in assay [14], 19.6%; in assay [15] it was -17.5% (active); in [16] it was -43.9% (active); in assay [17], 17.2%; in [18], 13.8%.

Regarding `O=C1c2ccccc2C(=O)c2c1ccc1[nH]c(CCl)nc21`, the growth in [1] is 5.78% (active); in assay [2] it was 33.4%; in assay [3], 47.8%; in [4], 9.78% (active); in assay [5], 39.3%; in assay [6], 39.5%. Further, the growth in [7] was -36.9% (active); in [8], 57.6%; in assay [9], 27.4%; in assay [10] it was 72.5%; in assay [11], -1.77% (active); in [12], 22.7%. Besides, the growth in assay [13] was 30.9%; in [14], 10.7%; in assay [15], 7.26% (active); in [16] it was 16.3%; in assay [17], -12.5% (active); in assay [18], -2.42% (active).

As to `O=c1oc2ccc(I)cc2c(=O)n1-c1ccc(Br)cc1F`, the growth in assay [1] was 50%; in assay [2] it was -18.9% (active); in [3], 18.2%; in assay [4], 0.297% (active); in assay [5], 1.7% (active); in assay [6] it was -14.7% (active). Further, the growth is 11.2% in assay [7]; 2.3% (active) in assay [8]; -27.7% (active) in assay [9]; 7.21% (active) in assay [10]; 0.636% (active) in assay [11]; 5.6% (active) in assay [12]. Also, the growth in assay [13] was 0.987% (active); in [14], 1.01% (active); in assay [15] it was -17.8% (active); in assay [16], -62.2% (active); in [17], 8.26% (active); in assay [18], 3.69% (active).

In the case of `O=C(Nc1ccc(I)cc1F)c1cc(F)ccc1O`, the growth is 25.6% in assay [1]; -20.7% (active) in [2]; 16.8% in assay [3]; -16.8% (active) in assay [4]; 3.39% (active) in assay [5]; -21.9% (active) in assay [6]. Also, the growth is 0.316% (active) in [7]; -5.23% (active) in assay [8]; -35.8% (active) in assay [9]; 5.82% (active) in assay [10]; 0.104% (active) in assay [11]; 6.41% (active) in assay [12]. The growth was -0.353% (active) in [13]; 2.56% (active) in [14]; -24.8% (active) in [15]; -58.9% (active) in assay [16]; 6.38% (active) in [17]; -16.4% (active) in assay [18].
